Test results from the supplement of paper PMC7156485.

Each compound was assayed on TDF (assay: H1.0 immunofluorescence intensity relative to DMSO (% of DMSO); higher = stronger H1.0 induction, active = 120 or more). Conditions: concentration: 10 µM; 24 h.
Outline: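 In 384-well plates holding 800 HCC1569 or TDF cells per well in RPMI with 10% FBS, compounds were tested at 10 µM for 24 h at 37 °C in triplicate. Fixation used 3.7% formaldehyde. Staining used a rabbit anti-H1.0 antibody with an AlexaFluor 647 secondary, plus DAPI. Each value, H1.0 nuclear intensity or cell number, is a median of replicates shown as percent of the plate control, and HCC1569 values were smoothed for positional effects.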
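Also: TDF is a line of transformed human dermal fibroblasts of mesenchymal origin.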

H1.0 immunofluorescence intensity, inactive:
CCCC1=C(c2ccc(O)cc2)N(c2ccc(O)cc2)NC1=C1C=CC(=O)C=C1 [1,3,5-tris(4-hydroxyphenyl)-4-propyl-1H-pyrazole] 92.5, O=c1c(-c2ccc(O)cc2)coc2cc(OC3OC(CO)C(O)C(O)C3O)cc(O)c12 (stereo unspecified) [Genistin] 93, NC(N)=NC(N)=Nc1ccccc1 [1-Phenylbiguanide] 89.2, CC(=O)OCC(CCn1cnc2cnc(N)nc21)COC(C)=O [Famciclovir] 99.2, N=C(N)c1ccc(OCCCCCOc2ccc(C(=N)N)cc2)cc1.O=S([O-])OCCO.O=S([O-])OCCO [Pentamidine isethionate] 103, O=c1cc(-c2ccccc2)oc2cc(O)c(O)cc12 [6,7-Dihydroxyflavone] 98.5, O=C(c1ccc(OCCN2CCCCC2)cc1)c1c(-c2ccc(O)cc2)sc2cc(O)ccc12 [Raloxifene] 102, CC(=O)Oc1ccccc1C(=O)Oc1ccc(CO[N+](=O)[O-])cc1 [4-[(nitrooxy)methyl]phenyl 2-(acetyloxy)benzoate] 110, NS(=O)(=O)c1cc2c(cc1Cl)NCNS2(=O)=O [Hydrochlorothiazide] 90.9, CC1(C)CC=C(c2ccccc2)c2cc(/C=C/c3ccc(C(=O)O)cc3)ccc21 101, COc1c(O)cc2oc(-c3ccc(O)cc3)cc(=O)c2c1O [5,7-dihydroxy-2-(4-hydroxyphenyl)-6-methoxy-4H-chromen-4-one] 88
